Inconclusive results are not listed. A call without a number means that no potency is given here. The source made the active and inactive calls. Unless noted, the call rests on the fitted dose curve.
Molecular target: Androgen receptor (Homo sapiens) (UniProt P10275)
Assay: qHTS assay to identify small molecule agonists of the androgen receptor (AR) signaling pathway in the presence of an antagonist (AID 1259381); further: nearly all actives have a fitted effect of over 15% in size
Details: MDA-kb2 MMTV-luciferase, AR agonist + nilutamide, 16 h; series mostly up to 42.5 µM
Procedure, shortened: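 Reporter-gene luminescence from MDA-kb2 cells exposed 16hr at 37C (0% CO2) to 15-point compound titrations with 3.0uM final nilutamide as AR antagonist.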

Androgen receptor (Homo sapiens), sequence (P10275 whole entry, looked up): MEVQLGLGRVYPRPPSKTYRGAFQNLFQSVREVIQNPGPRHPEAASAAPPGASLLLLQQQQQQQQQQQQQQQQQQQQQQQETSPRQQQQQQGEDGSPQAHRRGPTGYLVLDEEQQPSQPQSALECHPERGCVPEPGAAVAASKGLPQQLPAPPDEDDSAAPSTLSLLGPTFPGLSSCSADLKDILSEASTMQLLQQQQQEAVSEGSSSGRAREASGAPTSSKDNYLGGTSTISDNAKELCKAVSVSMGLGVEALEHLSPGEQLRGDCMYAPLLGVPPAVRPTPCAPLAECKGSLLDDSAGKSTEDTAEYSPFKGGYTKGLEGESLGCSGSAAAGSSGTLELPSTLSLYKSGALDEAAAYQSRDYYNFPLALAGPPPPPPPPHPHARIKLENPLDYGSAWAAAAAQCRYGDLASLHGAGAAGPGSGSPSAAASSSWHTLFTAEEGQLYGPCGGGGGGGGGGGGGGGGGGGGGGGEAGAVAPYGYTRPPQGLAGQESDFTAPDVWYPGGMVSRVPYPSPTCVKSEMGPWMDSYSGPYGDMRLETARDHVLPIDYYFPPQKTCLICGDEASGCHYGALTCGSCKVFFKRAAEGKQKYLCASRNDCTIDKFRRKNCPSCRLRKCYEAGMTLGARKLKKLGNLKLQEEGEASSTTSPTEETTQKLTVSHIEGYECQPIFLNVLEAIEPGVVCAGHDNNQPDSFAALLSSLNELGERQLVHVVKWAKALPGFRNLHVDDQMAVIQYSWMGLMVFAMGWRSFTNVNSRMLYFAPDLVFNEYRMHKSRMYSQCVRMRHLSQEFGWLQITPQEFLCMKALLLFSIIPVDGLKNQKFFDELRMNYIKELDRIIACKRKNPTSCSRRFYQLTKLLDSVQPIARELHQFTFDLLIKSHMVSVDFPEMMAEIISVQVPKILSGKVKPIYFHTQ

**Q.** Which Potency does the source give for `CC1(O)CSC(C)(O)CS1` (stereo unspecified) here?
**A.** Its Potency is “inactive”.

**Q.** With `CCc1cc2cc(OC)c(OC)cc2c(Cc2ccccc2)n1` as the molecule, how does the Potency read?
**A.** Its Potency is “inactive”.

**Q.** For `CC1=C2[C@H](/C=C(\C)C(=O)O)CC[C@@H](C)[C@H]2CC1`, which Potency is on record?
**A.** Its Potency is “inactive”.

**Q.** Which Potency does the source give for `CCCCCOc1ccc(C2SC(=O)NC2=O)cc1OCC` (stereo unspecified) here?
**A.** Its Potency is “inactive”.

**Q.** Which Potency does the source give for `Cc1cc(S(=O)(=O)O)c(N)cc1Cl` here?
**A.** The Potency was “inactive”.

**Q.** For `COC(=O)/C=C(/C)N`, which Potency is on record?
**A.** The Potency was “inactive”.

**Q.** Which Potency does the source give for `CCCCCCn1c(=O)c2c(ncn2C)n(C)c1=O` here?
**A.** Its Potency is “inactive”.

**Q.** Which Potency does the source give for `Cc1ncc(CO)c(CN)c1O` here?
**A.** The Potency was “inactive”.

**Q.** For `CC(Oc1c(Cl)cccc1Cl)C1=NCCN1` (stereo unspecified), which Potency is on record?
**A.** The Potency was “inactive”.

Test system: not listed separately
Assay: qHTS assay to identify small molecule antagonists of the estrogen receptor beta (ER-beta) signaling pathway - cell viability counter screen (AID 1259382; active means well fitted cell-killing curve with a large enough effect in the repeat runs;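 further: HEK293T cells carrying ER-beta-UAS-bla reporter stimulated with estradiol; nearly all actives have a fitted effect of over 55% in size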)
Details: ER-beta-UAS-bla HEK293T viability, CellTiter-Glo luminescence, 16 h; series mostly up to 92.4 µM
Procedure, shortened: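 Viability is scored by CellTiter-Glo luminescence (30 min, room temperature) in ER-beta-UAS-bla HEK293T wells already read for reporter fluorescence. Compound exposure lasts 16 hr at 37C alongside 1nM 17-beta-estradiol in charcoal-stripped serum medium.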

**Q.** With `CC1(O)CSC(C)(O)CS1` (stereo unspecified) as the molecule, how does the outcome read?
**A.** Its outcome is “inactive”.

**Q.** Which outcome does the source give for `CCOC(=O)C1CC(=O)C(=C(O)C2CC2)C(=O)C1` (stereo unspecified) here?
**A.** Its outcome is “inactive”.

**Q.** Which outcome does the source give for `Cc1ccc([N+](=O)[O-])cc1Cl` here?
**A.** Its outcome is “inactive”.

**Q.** Which outcome does the source give for `O=C(CCCl)NCc1ccccc1` here?
**A.** The outcome was “inactive”.

**Q.** Which outcome does the source give for `Cc1ccc(C)c(N)c1` here?
**A.** Its outcome is “inactive”.

**Q.** Which outcome does the source give for `CCc1cc2cc(OC)c(OC)cc2c(Cc2ccccc2)n1` here?
**A.** Its outcome is “inactive”.

**Q.** Which outcome does the source give for `NS(=O)(=O)c1cc(-c2nn[nH]n2)c(NCc2cccs2)cc1Cl` here?
**A.** Its outcome is “inactive”.

**Q.** Which outcome does the source give for `Cc1ccc([N+](=O)[O-])c(N)c1` here?
**A.** Its outcome is “inactive”.

**Q.** For `CN(C)C(=O)NC1(c2ccccc2)CCN(CCC[C@]2(c3ccc(Cl)c(Cl)c3)CCCN(C(=O)c3ccccc3)C2)CC1`, which activity change, negative = cytotoxicity is on record?
**A.** Its activity change, negative = cytotoxicity is -18% [at 19 µM] (inactive).

**Q.** With `COC(=O)N[C@H](C(=O)N[C@@H](Cc1ccccc1)[C@@H](O)CN(Cc1ccc(-c2ccccn2)cc1)NC(=O)[C@@H](NC(=O)OC)C(C)(C)C)C(C)(C)C` as the molecule, how does the outcome read?
**A.** Its outcome is “inactive”.

**Q.** Which activity change, negative = cytotoxicity does the source give for `O=c1oc2c(O)c(O)cc3c(=O)oc4c(O)c(O)cc1c4c23` here?
**A.** Its activity change, negative = cytotoxicity is -1.21% [at 19 µM] (inactive).

**Q.** With `C=CCCC=C` as the molecule, how does the outcome read?
**A.** Its outcome is “inactive”.

**Q.** For `C=CCCCCCCCCO`, which outcome is on record?
**A.** The outcome was “inactive”.

**Q.** Which outcome does the source give for `O=c1[nH]c(=O)n([C@H]2C[C@H](O)[C@@H](CO)O2)cc1C(F)(F)F` here?
**A.** Its outcome is “inactive”.

**Q.** With `FC(F)(F)C(Cl)(Cl)Cl` as the molecule, how does the outcome read?
**A.** Its outcome is “inactive”.

**Q.** For `CC1=CC(=O)CC(C)(C)C1=O`, which outcome is on record?
**A.** The outcome was “inactive”.

**Q.** Which outcome does the source give for `O=S(=O)(O)C(F)(F)F` here?
**A.** The outcome was “inactive”.

**Q.** With `Cc1c(-c2ccccc2)oc2c(C(=O)OCCN3CCCCC3)cccc2c1=O` as the molecule, how does the outcome read?
**A.** Its outcome is “inactive”.

**Q.** Which outcome does the source give for `CCN(CC)CC1CCCCN1CC(=O)N1c2ccccc2C(=O)Nc2cccnc21` (stereo unspecified) here?
**A.** Its outcome is “inactive”.

**Q.** Which outcome does the source give for `Cc1cc(S(=O)(=O)O)c(N)cc1Cl` here?
**A.** Its outcome is “inactive”.

**Q.** Which outcome does the source give for `CC(C)O` here?
**A.** Its outcome is “inactive”.

**Q.** Which outcome does the source give for `CCC1(C)NC(=O)NC1=O` (stereo unspecified) here?
**A.** Its outcome is “inactive”.

**Q.** Which outcome does the source give for `Cc1cn([C@@H]2O[C@H](CO)[C@@H](O)[C@@H]2F)c(=O)[nH]c1=O` here?
**A.** Its outcome is “inactive”.

**Q.** For `CC[C@H]1CC[C@H](NCc2cc3c(cc2OC)[C@H]2C[C@H]2C(=O)N3C)[C@H](c2ccccc2)N1`, which outcome is on record?
**A.** Its outcome is “inactive”.

**Q.** For `CCCCC(CC)COC(=O)COc1cc(Cl)c(Cl)cc1Cl` (stereo unspecified), which outcome is on record?
**A.** Its outcome is “inactive”.

**Q.** With `O=C(O)c1ccccc1Nc1cc(Cl)ccc1C(=O)O` as the molecule, how does the activity change, negative = cytotoxicity read?
**A.** The activity change, negative = cytotoxicity was -13.6% [at 19 µM] (inactive).

**Q.** For `COC(=O)/C=C(/C)N`, which outcome is on record?
**A.** Its outcome is “inactive”.

**Q.** With `CCCCCCn1c(=O)c2c(ncn2C)n(C)c1=O` as the molecule, how does the outcome read?
**A.** Its outcome is “inactive”.

**Q.** Which outcome does the source give for `COc1cc(N)c(Cl)cc1C(=O)NC1CCN(Cc2ccccc2)CC1` here?
**A.** Its outcome is “inactive”.

**Q.** For `Cc1ncc(CO)c(CN)c1O`, which outcome is on record?
**A.** The outcome was “inactive”.

**Q.** Which outcome does the source give for `O=CCCc1ccccc1` here?
**A.** The outcome was “inactive”.

**Q.** With `O=C1Nc2ccc([N+](=O)[O-])cc2C1=O` as the molecule, how does the outcome read?
**A.** The outcome was “inactive”.

**Q.** With `CCCCCCCCCC#N` as the molecule, how does the outcome read?
**A.** The outcome was “inactive”.

**Q.** With `COc1ccccc1N1CCN(CCCNc2cc(=O)n(C)c(=O)n2C)CC1` as the molecule, how does the outcome read?
**A.** The outcome was “inactive”.

**Q.** For `CC(Oc1c(Cl)cccc1Cl)C1=NCCN1` (stereo unspecified), which outcome is on record?
**A.** The outcome was “inactive”.

**Q.** With `CCCCCCCCOC(=O)CCCCCCCCC(=O)OCCCCCCCC` as the molecule, how does the outcome read?
**A.** The outcome was “inactive”.

Molecular target: Estrogen receptor (Homo sapiens) (UniProt P03372)
Assay: qHTS assay to identify small molecule agonists of the estrogen receptor alpha (ER-alpha) signaling pathway in the presence of an antagonist (AID 1259383); further: top concentration of the series differs between compounds; nearly all actives have a fitted effect of over 15% in size
Details: VM7Luc4E2 cells, ERE-luciferase, +ICI-182,780, 22 h; series mostly up to 92.4 µM
Procedure, shortened: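 Readout was ERE-driven luciferase luminescence in VM7Luc4E2 cells, which express full-length ER-alpha endogenously. Compounds were tested at 15 concentrations for 22hr alongside 10.0nM ICI-182,780 (final concentration).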

Estrogen receptor (Homo sapiens), sequence (P03372 whole entry, looked up): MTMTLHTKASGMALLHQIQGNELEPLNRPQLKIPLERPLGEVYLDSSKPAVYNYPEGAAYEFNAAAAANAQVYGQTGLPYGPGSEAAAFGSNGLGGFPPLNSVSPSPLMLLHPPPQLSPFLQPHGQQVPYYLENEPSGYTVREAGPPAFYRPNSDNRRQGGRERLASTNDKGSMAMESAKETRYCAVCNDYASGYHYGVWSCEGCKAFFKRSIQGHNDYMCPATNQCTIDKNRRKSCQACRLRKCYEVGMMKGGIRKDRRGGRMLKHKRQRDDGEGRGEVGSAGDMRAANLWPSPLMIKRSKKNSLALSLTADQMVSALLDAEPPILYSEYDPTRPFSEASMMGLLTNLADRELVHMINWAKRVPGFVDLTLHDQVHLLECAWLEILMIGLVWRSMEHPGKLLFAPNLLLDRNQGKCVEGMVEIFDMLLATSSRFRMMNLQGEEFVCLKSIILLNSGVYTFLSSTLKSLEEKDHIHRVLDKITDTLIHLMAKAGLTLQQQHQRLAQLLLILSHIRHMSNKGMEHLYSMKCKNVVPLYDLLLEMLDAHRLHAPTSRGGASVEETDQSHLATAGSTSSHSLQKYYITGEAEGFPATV

**Q.** Which Potency does the source give for `CC1(O)CSC(C)(O)CS1` (stereo unspecified) here?
**A.** Its Potency is “inactive”.

**Q.** Which Potency does the source give for `CCOC(=O)C1CC(=O)C(=C(O)C2CC2)C(=O)C1` (stereo unspecified) here?
**A.** The Potency was “inactive”.

**Q.** For `O=C(CCCl)NCc1ccccc1`, which Potency is on record?
**A.** Its Potency is “inactive”.

**Q.** Which Potency does the source give for `Cc1ccc(C)c(N)c1` here?
**A.** The Potency was “inactive”.

**Q.** For `CCc1cc2cc(OC)c(OC)cc2c(Cc2ccccc2)n1`, which Potency is on record?
**A.** The Potency was “inactive”.

**Q.** Which Potency does the source give for `NS(=O)(=O)c1cc(-c2nn[nH]n2)c(NCc2cccs2)cc1Cl` here?
**A.** Its Potency is “inactive”.

**Q.** For `CN(C)C(=O)NC1(c2ccccc2)CCN(CCC[C@]2(c3ccc(Cl)c(Cl)c3)CCCN(C(=O)c3ccccc3)C2)CC1`, which activation is on record?
**A.** Its activation is -0.618% [at 19 µM] (inactive).

**Q.** Which Potency does the source give for `CC1=C2[C@H](/C=C(\C)C(=O)O)CC[C@@H](C)[C@H]2CC1` here?
**A.** Its Potency is “inactive”.

**Q.** Which Potency does the source give for `COC(=O)N[C@H](C(=O)N[C@@H](Cc1ccccc1)[C@@H](O)CN(Cc1ccc(-c2ccccn2)cc1)NC(=O)[C@@H](NC(=O)OC)C(C)(C)C)C(C)(C)C` here?
**A.** Its Potency is “inactive”.

**Q.** For `O=c1oc2c(O)c(O)cc3c(=O)oc4c(O)c(O)cc1c4c23`, which activation is on record?
**A.** Its activation is -0.711% [at 19 µM] (inactive).

**Q.** For `CCCCCOc1ccc(C2SC(=O)NC2=O)cc1OCC` (stereo unspecified), which Potency is on record?
**A.** Its Potency is “inactive”.

**Q.** For `C=CCCC=C`, which Potency is on record?
**A.** The Potency was “inactive”.

**Q.** For `C=CCCCCCCCCO`, which Potency is on record?
**A.** The Potency was “inactive”.

**Q.** With `O=c1[nH]c(=O)n([C@H]2C[C@H](O)[C@@H](CO)O2)cc1C(F)(F)F` as the molecule, how does the Potency read?
**A.** Its Potency is “inactive”.

**Q.** Which Potency does the source give for `FC(F)(F)C(Cl)(Cl)Cl` here?
**A.** The Potency was “inactive”.

**Q.** For `CC1=CC(=O)CC(C)(C)C1=O`, which Potency is on record?
**A.** The Potency was “inactive”.

**Q.** With `O=S(=O)(O)C(F)(F)F` as the molecule, how does the Potency read?
**A.** The Potency was “inactive”.

**Q.** For `Cc1c(-c2ccccc2)oc2c(C(=O)OCCN3CCCCC3)cccc2c1=O`, which Potency is on record?
**A.** The Potency was “inactive”.

**Q.** Which Potency does the source give for `CCN(CC)CC1CCCCN1CC(=O)N1c2ccccc2C(=O)Nc2cccnc21` (stereo unspecified) here?
**A.** Its Potency is “inactive”.

**Q.** Which Potency does the source give for `Cc1cc(S(=O)(=O)O)c(N)cc1Cl` here?
**A.** The Potency was “inactive”.

**Q.** Which Potency does the source give for `CC(C)O` here?
**A.** Its Potency is “inactive”.

**Q.** With `CC[C@H]1CC[C@H](NCc2cc3c(cc2OC)[C@H]2C[C@H]2C(=O)N3C)[C@H](c2ccccc2)N1` as the molecule, how does the Potency read?
**A.** Its Potency is “inactive”.

**Q.** For `CCCCC(CC)COC(=O)COc1cc(Cl)c(Cl)cc1Cl` (stereo unspecified), which Potency is on record?
**A.** Its Potency is “inactive”.

**Q.** Which activation does the source give for `O=C(O)c1ccccc1Nc1cc(Cl)ccc1C(=O)O` here?
**A.** Its activation is -1.25% [at 19 µM] (inactive).

**Q.** For `COC(=O)/C=C(/C)N`, which Potency is on record?
**A.** Its Potency is “inactive”.

**Q.** Which Potency does the source give for `CCCCCCn1c(=O)c2c(ncn2C)n(C)c1=O` here?
**A.** The Potency was “inactive”.

**Q.** For `COc1cc(N)c(Cl)cc1C(=O)NC1CCN(Cc2ccccc2)CC1`, which Potency is on record?
**A.** Its Potency is “inactive”.

**Q.** With `Cc1ncc(CO)c(CN)c1O` as the molecule, how does the Potency read?
**A.** The Potency was “inactive”.

**Q.** Which Potency does the source give for `CCCCCCCCCC#N` here?
**A.** Its Potency is “inactive”.

**Q.** Which Potency does the source give for `COc1ccccc1N1CCN(CCCNc2cc(=O)n(C)c(=O)n2C)CC1` here?
**A.** The Potency was “inactive”.

**Q.** Which Potency does the source give for `CCCCCCCCOC(=O)CCCCCCCCC(=O)OCCCCCCCC` here?
**A.** Its Potency is “inactive”.
